A selection: hits, their analogues and other compounds. The true share with any hit is near 21%.
CHX counter = counter-screen hit for Shiga toxin inhibitors, cycloheximide; cell reporter, cycloheximide protein synthesis inhibition counterscreen; max response, %; 300,000 tested, 12% active; in the data active = max response mostly above about 13%, no sharp cut-off; inactive = mostly below about 14%; note: read at 38.3 µM for the half of the compounds with a filed dose; 0% is about no effect
Shiga toxin inh = inhibitors of Shiga toxin in Vero cells. Vero cells, Shiga toxin protein synthesis inhibition reporter. inhibition, % at 38.7 µM. 290,000 tested, 9.2% active. AID 2315; in the data active = inhibition mostly above about 28%, no sharp cut-off; inactive = mostly below about 43%; note: 0% is about no effect
Pf growth 96h = P. falciparum growth inhibition at 96 hour, primary screen for plastid delayed-death inhibitors. Potency, µM (titrated, usually from 28.7 µM), inactives show at the highest dose activity change, negative = inhibition, usual class: inhibitors. P. falciparum luciferase reporter growth, 96 h. 320,000 tested, 6.9% active; note: potency is the fitted concentration of half-maximal effect; % is set by controls: 0 for no effect and ±100 for the full control effect
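Delayed-death screen, second-generation endpoint: infected erythrocytes, 2% hematocrit, 0.05% parasitemia final; 96 hours at 37 C, 5% CO2; luciferase detection reagent; luminescence decrease equals reduced growth.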
Pf growth 48h = inhibits P. falciparum growth in the first generation, 48 h | P. falciparum luciferase growth in erythrocytes, 48 h | Potency, µM (series often up to 28.7 µM), for the others: at the top dose activity change, negative = inhibition, actives largely listed as inhibitors | 310,000 tested, 5.9% active | AID 504832; note: potency is the fitted concentration of half-maximal effect; % is set by controls: 0 for no effect and ±100 for the full control effect
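Read-out is firefly luciferase luminescence from an integrated reporter in P. falciparum, so falling signal marks reduced parasite growth. Infected erythrocytes were at 2% hematocrit and 0.1% parasitemia (final) in Albumax-supplemented RPMI 1640.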
Active calls of the source: *; [ ] = remark or other dose. Unless noted, calls come from the whole dose curve; as a rule, active = well fitted inhibition curve with a large enough effect; inconclusive = small, poorly fitted or top-dose-only effect, or another doubt; inactive = no such curve, though single readings can be large or run the other way.

What do the screens show for `CCOC(=O)c1c(C)[nH]c(C(=O)OCC(=O)Nc2ccc(Cl)cn2)c1C`?
Pf growth 96h: -5%; Pf growth 48h: -6%

Results for Cc1ccc(C(=O)NC(=S)NCc2ccco2)cc1 ?
CHX counter: 35*; Shiga toxin inh: 46; Pf growth 96h: inconclusive; Pf growth 48h: 53%

Results for Cc1cc(N2CCN(C)CC2)ccc1NC(=O)c1cccc(S(=O)(=O)N2CCc3ccccc3C2)c1 ?
CHX counter: -10; Shiga toxin inh: -42; Pf growth 96h: 10µM*; Pf growth 48h: inconclusive

How did COc1ccc(N=Nc2[nH]c3ccc(C)cc3c2O)cc1 do in these assays?
CHX counter: 22*; Shiga toxin inh: 35*; Pf growth 96h: inconclusive; Pf growth 48h: 27%

Results for Cc1cccc(NC(=O)c2cc(-c3ccc(C)s3)nc3ccccc23)n1 ?
CHX counter: 7; Shiga toxin inh: 53; Pf growth 96h: 36%; Pf growth 48h: 10µM*

Results for CCC(C)N1CC(=O)N2C(c3ccc(OC)cc3OC)c3[nH]c4ccccc4c3C[C@H]2C1=O (stereo partly drawn) ?
CHX counter: -4; Shiga toxin inh: -9; Pf growth 96h: inconclusive; Pf growth 48h: inconclusive

How did Nn1c(SCC(=O)Nc2ccccc2Oc2ccccc2)nnc1C1CC1 do in these assays?
Pf growth 96h: 9%; Pf growth 48h: 38%

How did Cc1cc(C)n2c(nc3ccccc32)c1C(=O)NN do in these assays?
CHX counter: 45*; Shiga toxin inh: 18*; Pf growth 96h: inconclusive; Pf growth 48h: -11%

What do the screens show for `C=CCNc1nc(N)c(C(=C(C#N)C#N)c2ccc(Br)cc2)s1`?
CHX counter: -3; Shiga toxin inh: -6; Pf growth 96h: inconclusive; Pf growth 48h: inconclusive

What do the screens show for `O=[N+]([O-])c1cccc(/C=C/c2ccncc2)c1`?
CHX counter: 22*; Shiga toxin inh: 37; Pf growth 96h: 10%; Pf growth 48h: -20%

Results for COc1cccc(N2CCN(c3cnc4ccccc4n3)CC2)c1 ?
CHX counter: 36*; Shiga toxin inh: 94*; Pf growth 96h: 190%; Pf growth 48h: 185%

How did CC(=O)N1N=C(c2ccc(C)c([N+](=O)[O-])c2)OC1(C)C do in these assays?
CHX counter: 7; Shiga toxin inh: -2; Pf growth 96h: inconclusive; Pf growth 48h: 9.3µM*

How did Cn1c(CN2CCCCC2)nc2cc(NS(=O)(=O)c3ccc(F)cc3)ccc21 do in these assays?
CHX counter: -2; Shiga toxin inh: -24; Pf growth 96h: inconclusive; Pf growth 48h: -8%

Results for CCOC(=O)CN(c1ccccc1C)S(=O)(=O)c1ccc(Cl)cc1 ?
CHX counter: -4; Shiga toxin inh: 1; Pf growth 96h: 25%; Pf growth 48h: inconclusive

Results for O=C(CCCCCN1C(=O)c2ccccc2C1=O)NCc1ccco1 ?
CHX counter: -1; Shiga toxin inh: -12; Pf growth 96h: 1µM*

How did Cc1nn(Cc2ccccc2Cl)c(C)c1NC(=O)CCCn1nc([N+](=O)[O-])c(Cl)c1C do in these assays?
CHX counter: -1; Shiga toxin inh: -8; Pf growth 96h: 4.7µM*; Pf growth 48h: -15%

What do the screens show for `O=C(NC1CCN(C(=O)Nc2ccc(F)cc2)CC1)c1ccccc1F`?
CHX counter: -6; Shiga toxin inh: -18; Pf growth 96h: 16%; Pf growth 48h: 1%

Results for CCOc1ccc(C(=O)NCC(=O)NNC(=O)CN(C)S(=O)(=O)c2ccc(Cl)cc2)cc1 ?
Pf growth 96h: 4%; Pf growth 48h: -9%

How did COc1ccc(-c2cc(C(=O)Nc3cc(OC)cc(C(=O)Nc4cccc(C(F)(F)F)c4)c3)[nH]n2)cc1 do in these assays?
CHX counter: 2; Shiga toxin inh: 16; Pf growth 96h: 1.3µM*; Pf growth 48h: 1.9µM*

Results for COC(=O)c1cn(NC(=O)c2ccccc2[N+](=O)[O-])c(=O)c2ccccc12 ?
CHX counter: -4; Shiga toxin inh: -2; Pf growth 96h: -26%; Pf growth 48h: -15%

How did CC(C)S(=O)(=O)c1csc(C(=O)Nc2ccc(F)cc2)c1N do in these assays?
CHX counter: 42*; Shiga toxin inh: 53; Pf growth 96h: 328%; Pf growth 48h: 228%

How did O=C(C1CCCN(CCCc2ccccc2)C1)N1CCCCC1 (stereo not drawn) do in these assays?
CHX counter: 2; Shiga toxin inh: -9; Pf growth 96h: 36%; Pf growth 48h: 19%

Results for Cc1ncsc1C(=O)N1CCCC(C(=O)c2ccc3ccccc3c2)C1 (stereo not drawn) ?
CHX counter: -2; Shiga toxin inh: -3; Pf growth 96h: -29%; Pf growth 48h: -14%

How did COc1cccc2cc(C(=O)Nc3ccccc3C)/c(=N/NS(=O)(=O)c3ccccc3)oc12 do in these assays?
CHX counter: 11; Shiga toxin inh: -6; Pf growth 96h: 13%; Pf growth 48h: inconclusive

How did Cc1ccnc(NC(=O)CS(=O)(=O)Cc2ccccc2)c1 do in these assays?
CHX counter: 7; Shiga toxin inh: 7; Pf growth 48h: 26%

How did CCC1=C/C(=C/c2sc3ccccc3[n+]2CC)CC(C)(C)C1 do in these assays?
CHX counter: -6; Shiga toxin inh: 6; Pf growth 96h: 15%; Pf growth 48h: inconclusive

Results for Cc1ccc(-c2csc(NC(=O)COC(=O)c3cccc(S(=O)(=O)N4CCOCC4)c3)n2)cc1 ?
CHX counter: 22*; Shiga toxin inh: 131*; Pf growth 96h: 0%; Pf growth 48h: 80%

How did Cc1cccc(Nc2nnc(-c3ccc(C(=O)N4C[C@H]5C[C@H](C4)c4cccc(=O)n4C5)cc3)c3ccccc23)c1 do in these assays?
CHX counter: -3; Shiga toxin inh: -7; Pf growth 96h: 3.7µM*; Pf growth 48h: inconclusive

What do the screens show for `Cc1ccc(C(=O)c2c(NC(=O)CSc3nnc(N)s3)sc3c2CCCC3)cc1`?
CHX counter: 5; Shiga toxin inh: 4; Pf growth 96h: 5.2µM*; Pf growth 48h: 12µM*

How did CCN1CCCC1Cn1cnc2c([nH]c3ccc(Cl)cc32)c1=O (stereo not drawn) do in these assays?
CHX counter: 4; Shiga toxin inh: 13; Pf growth 96h: -5%[5.75 µM]; Pf growth 48h: 9%

What do the screens show for `C=CCC1(C#N)C(SC)=NC2=C(C(=O)CC(C)(C)C2)C1c1ccc(Br)cc1` (stereo not drawn)?
CHX counter: 2; Shiga toxin inh: -5; Pf growth 96h: inconclusive; Pf growth 48h: 2.9µM*

What do the screens show for `CCOC(=O)C1CCN(Cc2cc(=O)oc3cc(C)ccc23)CC1`?
CHX counter: 8; Shiga toxin inh: 29; Pf growth 96h: 59%; Pf growth 48h: 3%

How did Cc1ccc(C(=O)N/N=C\c2cccc(OC(=O)c3cccc(F)c3)c2)cn1 do in these assays?
CHX counter: 20*; Shiga toxin inh: 43*; Pf growth 96h: -1%; Pf growth 48h: 14%

Results for COc1ccc(N/C=C/C(=O)c2sc(-c3ccccc3)nc2C)cc1 ?
CHX counter: 2; Shiga toxin inh: -7; Pf growth 96h: 9%; Pf growth 48h: 9%

What do the screens show for `COc1ccc(F)cc1C(=O)C1CCCN(Cc2cn(C)c3ccccc23)C1` (stereo not drawn)?
CHX counter: -2; Shiga toxin inh: -8; Pf growth 96h: 34%; Pf growth 48h: inconclusive

How did O=C(CN1CCN(c2cccc(Cl)c2)CC1)NCc1ccccc1 do in these assays?
CHX counter: -1; Shiga toxin inh: -5; Pf growth 96h: 10µM*; Pf growth 48h: 1%

What do the screens show for `CN(C(=O)c1ccco1)c1nc2c(s1)CCCC2`?
CHX counter: 31*; Shiga toxin inh: 42*; Pf growth 96h: 265%

Screening results from PubChem BioAssay.
